# The full data set covers some 7,900 targets. This sample favours those with a hit. About 0.6% of all pairs of compound and target were hits. Unmarked numbers belong to inactive results.
# Legend:
# Test in all cases: log2 fold change, soluble protein after heating vs DMSO (PISA); higher = thermal stabilisation; K562 cells, 10 uM, 30 min; active = over 0.2 and 3.5 SD of the protein, either way, in both replicates (recomputed)
# [1] = compound: CS(=O)(=O)c1ccc(-c2cnc(N)c(C(=O)Nc3ccccc3)n2)cc1
# How it was run: (§1)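 K562 cells at 2×10^6 cells/mL were treated with 10 μM compound for 30 min. Aliquots were heated for 3 min across 48°C-58°C, pooled, and extracted in PBS with 0.5% NP-40 at 4°C; soluble protein was the supernatant after 21,000xg for 90 min. Soluble protein was quantified by TMTpro 16plex LC-MS/MS with channel sums equalised, and reported as log2 fold change in thermal stability against DMSO controls, with values from duplicates.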
# crizotinib = compound: C[C@@H](Oc1cc(-c2cnn(C3CCNCC3)c2)cnc1N)c1c(Cl)ccc(F)c1Cl [crizotinib]
# How it was run: as §1
# [2] = compound: C[C@@H]1COCCN1C2=NC(=NC(=C2)C3(CC3)S(=O)(=O)C)C4=C5C=CNC5=CC=C4
# How it was run: as §1
# [3] = compound: C[C@H](C1=CC=C(C=C1)C(=O)NC2=C3C=CNC3=NC=C2)N
# How it was run: as §1
# duvelisib = compound: C[C@H](Nc1ncnc2nc[nH]c12)c1cc2cccc(Cl)c2c(=O)n1-c1ccccc1 [duvelisib]
# How it was run: as §1
# gandotinib = compound: Cc1cc(Nc2cc(CN3CCOCC3)c3nc(C)c(Cc4ccc(Cl)cc4F)n3n2)n[nH]1 [gandotinib]
# How it was run: as §1
# tozasertib = compound: Cc1cc(Nc2cc(N3CCN(C)CC3)nc(Sc3ccc(NC(=O)C4CC4)cc3)n2)n[nH]1 [tozasertib]
# How it was run: as §1
# [4] = compound: Cc1cc(SCc2sc(-c3ccc(C(F)(F)F)cc3)nc2C)ccc1OCC(=O)O
# How it was run: as §1
# doramapimod = compound: Cc1ccc(-n2nc(C(C)(C)C)cc2NC(=O)Nc2ccc(OCCN3CCOCC3)c3ccccc23)cc1 [doramapimod]
# How it was run: as §1
# ispinesib = compound: Cc1ccc(C(=O)N(CCCN)[C@@H](c2nc3cc(Cl)ccc3c(=O)n2Cc2ccccc2)C(C)C)cc1 [ispinesib]
# How it was run: as §1
# Sequence of UniProt P06865 (P06865 whole entry, looked up): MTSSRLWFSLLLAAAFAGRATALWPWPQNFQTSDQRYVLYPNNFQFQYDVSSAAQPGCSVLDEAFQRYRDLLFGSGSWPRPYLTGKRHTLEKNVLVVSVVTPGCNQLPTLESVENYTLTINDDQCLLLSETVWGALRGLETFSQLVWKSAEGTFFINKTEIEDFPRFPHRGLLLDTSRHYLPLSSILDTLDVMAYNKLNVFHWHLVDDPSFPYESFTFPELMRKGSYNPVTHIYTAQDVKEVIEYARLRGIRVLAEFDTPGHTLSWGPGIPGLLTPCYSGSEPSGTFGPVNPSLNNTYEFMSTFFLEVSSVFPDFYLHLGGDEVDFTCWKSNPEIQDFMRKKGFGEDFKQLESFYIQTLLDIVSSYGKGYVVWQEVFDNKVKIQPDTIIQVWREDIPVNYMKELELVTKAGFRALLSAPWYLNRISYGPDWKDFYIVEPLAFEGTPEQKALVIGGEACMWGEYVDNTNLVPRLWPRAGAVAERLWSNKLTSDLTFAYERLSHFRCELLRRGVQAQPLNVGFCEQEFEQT
# Sequence of UniProt Q6Y7W6 (Q6Y7W6 whole entry, looked up): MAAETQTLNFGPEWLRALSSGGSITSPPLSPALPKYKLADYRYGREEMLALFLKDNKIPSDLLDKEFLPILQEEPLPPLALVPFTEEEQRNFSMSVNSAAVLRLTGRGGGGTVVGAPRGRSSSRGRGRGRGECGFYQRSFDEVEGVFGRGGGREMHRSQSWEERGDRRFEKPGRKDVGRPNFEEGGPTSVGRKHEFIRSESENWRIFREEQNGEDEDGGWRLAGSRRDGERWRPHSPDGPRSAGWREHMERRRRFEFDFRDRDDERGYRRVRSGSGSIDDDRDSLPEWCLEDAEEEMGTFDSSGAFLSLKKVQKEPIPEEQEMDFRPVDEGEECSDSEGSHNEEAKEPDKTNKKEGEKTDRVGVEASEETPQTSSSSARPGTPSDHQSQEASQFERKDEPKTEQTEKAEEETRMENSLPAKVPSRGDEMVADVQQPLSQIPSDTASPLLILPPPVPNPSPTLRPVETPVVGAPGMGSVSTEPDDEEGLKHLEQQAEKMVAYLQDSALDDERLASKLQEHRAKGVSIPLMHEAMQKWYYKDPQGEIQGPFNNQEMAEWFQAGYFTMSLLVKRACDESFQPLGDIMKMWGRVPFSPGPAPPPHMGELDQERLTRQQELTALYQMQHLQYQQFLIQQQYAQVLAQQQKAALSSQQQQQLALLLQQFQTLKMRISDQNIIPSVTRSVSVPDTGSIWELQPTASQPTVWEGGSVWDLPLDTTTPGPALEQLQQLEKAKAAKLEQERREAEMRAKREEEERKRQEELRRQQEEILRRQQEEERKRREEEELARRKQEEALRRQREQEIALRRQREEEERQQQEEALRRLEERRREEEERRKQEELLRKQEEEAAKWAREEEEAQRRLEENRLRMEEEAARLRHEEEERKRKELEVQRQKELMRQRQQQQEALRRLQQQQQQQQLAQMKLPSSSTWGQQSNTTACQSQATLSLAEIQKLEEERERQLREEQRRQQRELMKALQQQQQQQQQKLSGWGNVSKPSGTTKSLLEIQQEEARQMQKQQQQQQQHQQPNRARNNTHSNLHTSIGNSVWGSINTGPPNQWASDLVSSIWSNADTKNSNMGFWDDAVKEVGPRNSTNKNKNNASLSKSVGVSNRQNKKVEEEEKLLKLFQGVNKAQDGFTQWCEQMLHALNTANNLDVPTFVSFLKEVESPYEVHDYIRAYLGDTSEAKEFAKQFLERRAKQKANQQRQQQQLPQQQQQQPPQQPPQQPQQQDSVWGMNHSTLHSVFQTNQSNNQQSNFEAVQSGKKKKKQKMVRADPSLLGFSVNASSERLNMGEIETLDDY
# Sequence of UniProt Q02790 (Q02790 whole entry, looked up): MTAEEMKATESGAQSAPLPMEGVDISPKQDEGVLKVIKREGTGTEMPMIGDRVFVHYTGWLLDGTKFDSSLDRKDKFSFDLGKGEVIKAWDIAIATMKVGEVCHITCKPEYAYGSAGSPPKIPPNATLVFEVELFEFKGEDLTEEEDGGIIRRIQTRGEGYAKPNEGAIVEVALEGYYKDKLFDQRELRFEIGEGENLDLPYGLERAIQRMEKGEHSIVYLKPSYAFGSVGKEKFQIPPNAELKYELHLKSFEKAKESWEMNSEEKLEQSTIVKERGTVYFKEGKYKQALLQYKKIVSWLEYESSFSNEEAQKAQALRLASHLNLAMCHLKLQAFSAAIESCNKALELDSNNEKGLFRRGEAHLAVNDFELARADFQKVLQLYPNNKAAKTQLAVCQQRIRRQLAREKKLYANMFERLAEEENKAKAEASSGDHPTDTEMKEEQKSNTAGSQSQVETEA
# Sequence of UniProt Q92664 (Q92664 whole entry, looked up): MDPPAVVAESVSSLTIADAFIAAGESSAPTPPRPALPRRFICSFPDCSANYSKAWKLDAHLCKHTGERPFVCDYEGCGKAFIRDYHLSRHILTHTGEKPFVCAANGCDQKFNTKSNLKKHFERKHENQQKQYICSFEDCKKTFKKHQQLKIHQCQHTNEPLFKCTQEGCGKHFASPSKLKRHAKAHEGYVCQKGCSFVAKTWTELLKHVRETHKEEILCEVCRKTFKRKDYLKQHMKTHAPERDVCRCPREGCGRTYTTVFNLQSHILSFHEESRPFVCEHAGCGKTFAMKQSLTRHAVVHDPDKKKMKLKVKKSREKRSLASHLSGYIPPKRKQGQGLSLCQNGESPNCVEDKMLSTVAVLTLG
# Sequence of UniProt P37268 (P37268 whole entry, looked up): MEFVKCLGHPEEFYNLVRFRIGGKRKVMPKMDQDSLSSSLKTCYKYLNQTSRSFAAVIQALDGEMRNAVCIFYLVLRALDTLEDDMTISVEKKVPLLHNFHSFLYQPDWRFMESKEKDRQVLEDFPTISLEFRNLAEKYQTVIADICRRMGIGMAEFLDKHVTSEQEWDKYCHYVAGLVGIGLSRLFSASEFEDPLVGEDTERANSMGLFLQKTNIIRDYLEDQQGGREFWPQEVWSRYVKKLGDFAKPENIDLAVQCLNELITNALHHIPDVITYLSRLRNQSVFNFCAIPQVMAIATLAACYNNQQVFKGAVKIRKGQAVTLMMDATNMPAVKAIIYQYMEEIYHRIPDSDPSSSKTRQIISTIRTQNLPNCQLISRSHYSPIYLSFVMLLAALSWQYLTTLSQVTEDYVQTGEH
# Sequence of UniProt Q9BUP3 (Q9BUP3 whole entry, looked up): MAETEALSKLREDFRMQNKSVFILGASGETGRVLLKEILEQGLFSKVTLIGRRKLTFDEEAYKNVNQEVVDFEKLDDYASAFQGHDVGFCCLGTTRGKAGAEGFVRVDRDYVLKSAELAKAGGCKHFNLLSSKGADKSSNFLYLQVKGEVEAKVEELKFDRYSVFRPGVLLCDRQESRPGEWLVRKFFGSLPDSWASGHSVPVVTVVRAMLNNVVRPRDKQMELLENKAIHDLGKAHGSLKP
# Sequence of UniProt P48507 (P48507 whole entry, looked up): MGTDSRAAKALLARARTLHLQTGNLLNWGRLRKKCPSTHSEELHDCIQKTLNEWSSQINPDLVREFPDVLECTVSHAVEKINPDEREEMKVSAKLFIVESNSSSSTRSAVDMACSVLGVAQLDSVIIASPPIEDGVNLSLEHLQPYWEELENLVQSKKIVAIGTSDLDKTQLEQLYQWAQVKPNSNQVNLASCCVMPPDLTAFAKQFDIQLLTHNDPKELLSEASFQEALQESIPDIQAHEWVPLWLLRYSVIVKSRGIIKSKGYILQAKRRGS
# Sequence of UniProt Q9UKD1 (Q9UKD1 whole entry, looked up): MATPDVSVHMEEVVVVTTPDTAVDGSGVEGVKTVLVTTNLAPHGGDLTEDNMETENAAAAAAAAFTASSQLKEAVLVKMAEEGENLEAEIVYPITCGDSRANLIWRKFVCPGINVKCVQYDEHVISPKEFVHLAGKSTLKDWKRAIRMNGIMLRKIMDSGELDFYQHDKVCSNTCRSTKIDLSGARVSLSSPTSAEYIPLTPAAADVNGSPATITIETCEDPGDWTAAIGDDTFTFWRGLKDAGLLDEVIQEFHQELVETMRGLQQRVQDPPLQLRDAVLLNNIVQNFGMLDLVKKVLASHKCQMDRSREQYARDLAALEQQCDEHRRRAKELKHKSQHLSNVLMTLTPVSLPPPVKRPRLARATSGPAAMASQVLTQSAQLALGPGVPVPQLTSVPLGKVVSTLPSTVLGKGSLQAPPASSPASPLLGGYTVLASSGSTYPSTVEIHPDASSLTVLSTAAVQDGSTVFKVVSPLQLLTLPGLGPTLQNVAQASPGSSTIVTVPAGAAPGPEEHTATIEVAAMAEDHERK
# Sequence of UniProt Q10472 (Q10472 whole entry, looked up): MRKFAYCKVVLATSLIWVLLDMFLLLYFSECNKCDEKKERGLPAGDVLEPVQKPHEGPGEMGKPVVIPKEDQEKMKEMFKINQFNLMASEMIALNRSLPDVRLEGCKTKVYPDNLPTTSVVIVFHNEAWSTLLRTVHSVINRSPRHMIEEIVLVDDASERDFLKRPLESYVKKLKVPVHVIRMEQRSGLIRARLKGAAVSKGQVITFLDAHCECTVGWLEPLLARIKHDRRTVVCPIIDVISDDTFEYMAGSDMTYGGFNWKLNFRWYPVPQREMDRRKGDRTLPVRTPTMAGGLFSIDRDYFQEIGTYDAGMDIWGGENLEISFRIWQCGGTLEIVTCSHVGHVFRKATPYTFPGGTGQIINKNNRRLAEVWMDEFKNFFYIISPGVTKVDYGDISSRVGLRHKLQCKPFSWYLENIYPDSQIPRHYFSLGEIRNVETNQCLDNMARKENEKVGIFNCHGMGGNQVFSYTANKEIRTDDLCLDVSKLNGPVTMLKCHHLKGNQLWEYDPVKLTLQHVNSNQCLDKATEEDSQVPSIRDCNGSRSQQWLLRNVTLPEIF
# Sequence of UniProt P36969 (P36969 whole entry, looked up): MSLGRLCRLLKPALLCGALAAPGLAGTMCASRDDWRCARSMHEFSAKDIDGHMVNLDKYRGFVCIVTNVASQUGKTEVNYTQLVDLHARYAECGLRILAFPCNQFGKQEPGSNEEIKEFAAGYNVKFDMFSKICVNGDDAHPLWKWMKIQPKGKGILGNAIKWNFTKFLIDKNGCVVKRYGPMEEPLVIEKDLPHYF
Target,log2 fold change [1],log2 fold change (crizotinib),log2 fold change [2],log2 fold change [3],log2 fold change (duvelisib),log2 fold change (gandotinib),log2 fold change (tozasertib),log2 fold change [4],log2 fold change (doramapimod),log2 fold change (ispinesib)
FAM91A1 (UniProt Q658Y4),-0.11,-0.006,0.192,-0.034,-0.008,-0.08,0.022,-0.001,-0.012,0.014
GPAT4 (UniProt Q86UL3),0.15,0.287 (active),0.066,-0.071,0.017,-0.009,0.063,0.061,-0.063,0.194
ICAM1 (UniProt P05362),0.052,0.142,0.026,-0.069,0.024,-0.134,-0.062,-0.054,-0.012,0.121
FDFT1 (UniProt P37268),-0.009,0.105,-0.032,-0.065,0.32 (active),0.061,-0.032,0.174,0.02,0.077
HRAS (UniProt P01112),-0.064,0.18,-0.129,-0.057,-0.025,0.068,-0.149,-0.077,-0.032,0.22
GTF3A (UniProt Q92664),-0.002,-0.145,0.015,0.078,0.019,0.023,-0.025,0.023,-0.001,–
FKBP4 (UniProt Q02790),0.013,-0.008,0.042,-0.068,0.019,-0.105,-0.005,0.077,-0.052,-0.017
HMGN2 (UniProt P05204),-0.093,0.051,-0.201,-0.019,-0.062,-0.212,-0.031,-0.058,-0.1,-0.048
IGF2BP2 (UniProt Q9Y6M1),0.009,-0.062,-0.186,0.531 (active),-0.161,0.139,0.012,0.158,0.288,-0.182
GSK3B isoform 2 (UniProt P49841),0.09,-0.053,-0.032,-0.143,-0.015,-0.108,-0.043,0.015,-0.013,0.059
GALNT1 (UniProt Q10472),0.014,-0.012,0.019,-0.013,0.046,0.012,-0.043,0.004,0.026,0.048
HTATIP2 isoform 3 (UniProt Q9BUP3),0.014,-0.106,0.023,-0.145,0.294 (active),0.003,0.013,0.027,0.003,-0.111
FUT8 (UniProt Q9BYC5),0.018,-0.235,0.077,-0.011,-0.007,0.034,-0.14,0.178,-0.017,-0.148
HEXA (UniProt P06865),0.016,-0.785 (active),0.02,-0.015,0.049,0.015,0.002,-0.02,-0.016,-0.124
HEXB (UniProt P07686),-0.009,-0.377 (active),0.058,-0.021,0.008,-0.013,0.012,-0.031,-0.007,-0.128
GMEB2 (UniProt Q9UKD1),-0.012,0.041,-0.063,-0.09,-0.028,-0.001,0.051,0.009,0.053,0.071
HMGB3 (UniProt O15347),0.045,0.026,-0.018,-0.071,0.01,0.01,0.029,-0.001,0.002,0.1
GEMIN5 (UniProt Q8TEQ6),-0.004,-0.047,0.038,0.02,-0.006,-0.082,0.016,0.055,-0.001,-0.088
GIGYF2 (UniProt Q6Y7W6),0.005,-0.084,0.083,0,0.006,-0.03,-0.012,0.114,-0.028,-0.179
FBXO7 (UniProt Q9Y3I1),0.038,0.041,0.061,-0.023,0.015,-0.194,-0.018,0.083,-0.029,0.098
FUNDC1 (UniProt Q8IVP5),0.046,–,–,–,–,–,–,–,–,–
GYS1 (UniProt P13807),0.017,-0.097,-0.187,0.311,-0.147,-0.015,-0.079,0.184,0.271,-0.231
GPX4 (UniProt P36969),0.014,0.079,0.011,-0.072,0.055,0.013,0.023,-0.017,-0.039,0.213
FARS2 (UniProt O95363),0.004,-0.043,0.088,0.041,0.073,-0.021,0.045,0.06,-0.023,-0.157
GCLM (UniProt P48507),0.058,-0.003,0.042,-0.019,-0.007,-0.15,0.108,0.06,-0.072,0.076
HIP1R (UniProt O75146),0.016,-0.1,0.058,0.026,-0.045,-0.069,-0.008,0.029,0.007,-0.097
GSR (UniProt P00390),0.009,0.046,0.029,-0.085,0.014,0.002,-0.011,-0.02,-0.047,-0.003
HIST2H2BF isoform 2 (UniProt Q5QNW6),-0.049,-0.095,-0.279,0.38,-0.051,-0.018,0.119,-0.064,0.253,-0.178

# — the supplement of paper PMC10849652
